This note sets out measurements from PubChem BioAssay AID1259336 (Sattelle Laboratory, UCL Respiratory, Division of Medicine, …, 2017).

Molecules are shown by their SMILES. The source made the active and inactive calls. Rule as the data show it: active = log2 fold change growth below about -1.8; inactive = the rest.

The test can be described thus: C. elegans growth inhibition, whole organism, log2 fold change (AID 1259336).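 Also: growth scored by imaging after five days at 20 °C.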 Particulars: anthelmintic screen, stronger effect = lower value.
Regarding `CC(C)N=c1cc2n(-c3ccc(Cl)cc3)c3ccccc3nc-2cc1Nc1ccc(Cl)cc1`, the log2 fold change growth is 0.0581 (inactive).

As to `CC1=Nc2ccc(Cl)cc2[C@@](O)(c2ccc(C)cc2)N1CCN1CCCCC1`, the log2 fold change growth is 0.034 (inactive).

As for `COc1ccc(Cl)cc1NC(=O)CN(C)C(=O)c1cnn(-c2ccccc2)n1`, the log2 fold change growth is -0.154 (inactive).

Consider `Cc1cc(C)n(-c2ccc(NC(=O)C3CCN(Cc4cnc(C)s4)CC3)cc2)n1`, for which the log2 fold change growth was 0.442 (inactive).

In the case of `O=C(NCCc1ccccc1)c1cc(-c2cccnc2)cnc1NCC1CC1`, the log2 fold change growth was -0.19 (inactive).

In the case of `CNC(=O)[C@@H]1Cc2c([nH]c3cc(Cl)ccc23)C2(CCN(CCc3ccccc3)CC2)N1`, the log2 fold change growth was 0.551 (inactive).

With `O=S(=O)(c1ccc(Cl)cc1)N1CCN(C(=S)NCc2ccco2)CC1`, the log2 fold change growth was -0.203 (inactive).

Regarding `CC(C)(C(=O)Nc1ccc(F)cc1)n1cc(-c2ccccc2F)cn1`, the log2 fold change growth is 0.0447 (inactive).

Take `COc1cc(C2=NCCN2)ccc1-c1cn(-c2cccc(C3=NCCN3)c2)nn1`: the log2 fold change growth is -0.121 (inactive).

Consider `CNCC[C@H](Oc1ccc(C(F)(F)F)cc1)c1ccccc1`, for which the log2 fold change growth was 0.102 (inactive).

With `COc1cccn2c(C(=O)N3CCCCC3)c(C(F)(F)F)nc12`, the log2 fold change growth was 0.258 (inactive).

For `Cc1cc(Nc2ccncc2)n2nc(C)c(-c3ccccc3Cl)c2n1`, the log2 fold change growth was -0.496 (inactive).

For the compound `O=C(Nc1nnc(-c2ccc(Cl)cc2)o1)c1cccc(C(F)(F)F)c1`, the log2 fold change growth was -1.36 (inactive).

As for `O=C(c1cc2ccccc2o1)N1CCN(Cc2ccc3c(c2)OCO3)CC1`, the log2 fold change growth is 0.212 (inactive).

Consider `COc1cccc(CC(=O)N2CCC(n3c(C)nc4ccc(F)cc43)CC2)c1`, for which the log2 fold change growth was 0.116 (inactive).

Turning to `Cc1ccc(-c2cc(C(=O)Nc3cccnc3)c3cc(Br)ccc3n2)cc1`, the log2 fold change growth was -0.0922 (inactive).

Turning to `Cc1cc(Cl)ccc1NC(=O)CCc1ccc(S(=O)(=O)NCC(C)C)cc1`, the log2 fold change growth is -0.221 (inactive).

`COc1ccc(CN2CCOc3ccc([C@@](C)(O)CN(C)C)cc3C2)cc1C`: the log2 fold change growth is 0.162 (inactive).

For `O=C(NCCc1ccn(-c2ccccc2)n1)C1CCCCC1`, the log2 fold change growth was 0.0936 (inactive).

Take `CC(C)(C)c1cc(C(=O)N2CCN(c3nccnc3C#N)CC2)n(Cc2ccccc2)n1`: the log2 fold change growth was -0.0659 (inactive).

Take `O=C(N[C@H]1CCN(c2ccnc3ccccc23)C1)c1cccc(C(F)(F)F)c1`: the log2 fold change growth was 0.541 (inactive).

For the compound `CCc1nc2ccccc2n1C[C@H](O)COc1cc(C)ccc1Cl`, the log2 fold change growth was 0.0644 (inactive).

As to `COc1ccc(-c2cnc3ccc(N4CCCC4)nn23)cc1OC`, the log2 fold change growth was -0.625 (inactive).

Regarding `O=C(c1ccco1)N(CCCn1ccnc1)c1nc2c(Cl)cccc2s1`, the log2 fold change growth is -2.18 (active).
